The record followed here is PubChem BioAssay (NCI).

Compounds without any hit were thinned out: in the full panel of roughly 79,000, 15% have a hit. A number with no mark means an inactive call. Active and inactive are the calls of the source. Cut-off read from the data, not from the text of the source: active = growth inhibition above about 70%; inactive = the rest.

Assay [1] can be described thus: NCI Yeast Anticancer Drug Screen. Data for the rad50 strain (AID 155).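 Note: 0% = growth of vehicle-only cultures of the same strain.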 The note with it: S. cerevisiae rad50 strain growth inhibition, stronger effect = higher value. The essentials: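 Cells are treated with compound, grown, and their growth is then scored against vehicle-only cultures of the same repair-deficient yeast strain.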
The nature of assay [2]: NCI Yeast Anticancer Drug Screen. Data for the mec2-1 strain (AID 157). The note with it: S. cerevisiae mec2-1 strain, stronger effect = higher value. The essentials: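 Cells of the genetically defined mec2-1 yeast strain are incubated with test compound. Inhibition of growth is calculated against vehicle-treated controls.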
Assay [3] in a line: NCI Yeast Anticancer Drug Screen. Data for the sgs1 mgt1 strain (AID 161).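 Note: 0% = growth of cultures given vehicle only.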 The note with it: S. cerevisiae sgs1 mgt1 strain, stronger effect = higher value. The essentials:
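Read-out: growth inhibition vs vehicle controls. Cells: mutant yeast strain deficient in DNA damage repair.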

A short description of assay [4]: NCI Yeast Anticancer Drug Screen. Data for the cln2 rad14 strain (AID 165).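 Note: 0% = growth equal to vehicle treated cultures.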 The note with it: S. cerevisiae cln2 rad14 strain, stronger effect = higher value. Summed up:
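The screen exposed genetically defined yeast (cln2 rad14) to test compounds and scored growth inhibition relative to vehicle-treated controls.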

A short description of assay [5]: NCI Yeast Anticancer Drug Screen. Data for the bub3 strain (AID 167). The note with it: S. cerevisiae bub3 mutant strain, stronger effect = higher value. The essentials: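 Part of a panel of yeast mutants defective in DNA damage repair or cell cycle regulation. Each strain is grown with compound, and inhibition is calculated relative to solvent-treated cultures.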
Assay [6] is described as follows: NCI Yeast Anticancer Drug Screen. Data for the mlh1 rad18 strain (AID 175). The note with it: S. cerevisiae mlh1 rad18 strain growth inhibition, stronger effect = higher value. The essentials: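 Compound-treated yeast growth, normalised to vehicle controls. Strain bears defined DNA repair mutations.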
[7] abbreviates: at 5.0 µM (retest, dose inferred, filed as 0.5).
Where [8] appears, read: at 50.0 µM (retest, dose inferred, filed as 5.0).

Regarding `Cc1cccc[n+]1CC(=O)c1cccc(O)c1`, the growth inhibition in assay [1] (setting [7]) was 1%; in assay [1] (setting [8]), -2%; in assay [1] (at 50.0 µM), -11.1%; in assay [2] (setting [7]) it was -2%; in assay [2] (setting [8]) it was 4%; in assay [2] (at 50.0 µM) it was -3.5%. Moreover, the growth inhibition in assay [3] (setting [7]) was 0%; in assay [3] (setting [8]), -2%; in assay [3] (at 50.0 µM) it was -7.45%; in assay [4] (setting [7]), 4%; in assay [4] (setting [8]), -4%; in assay [4] (at 50.0 µM), 36.6%. For the same compound, the growth inhibition in assay [5] (setting [7]) is 1%; in assay [5] (setting [8]), -3%; in assay [5] (at 50.0 µM) it was -13.6%; in assay [6] (setting [7]), -2%; in assay [6] (setting [8]), -4%; in assay [6] (at 50.0 µM) it was 7.25%.
Take `CCCCCCCCCCCCSC1=C(N)C(=O)c2ccccc2C1=O`: the growth inhibition in assay [1] (setting [7]) is 3%; in assay [1] (setting [8]), 2%; in assay [1] (at 50.0 µM) it was 8.35%; in assay [2] (setting [7]), 0%; in assay [2] (setting [8]), 3%; in assay [2] (at 50.0 µM), 11.1%. In addition, the growth inhibition is 8% in assay [3] (setting [7]); -5% in assay [3] (setting [8]); -9.05% in assay [3] (at 50.0 µM); -3% in assay [4] (setting [7]); 0% in assay [4] (setting [8]); 32.3% in assay [4] (at 50.0 µM). The growth inhibition is -1% in assay [5] (setting [7]); -1% in assay [5] (setting [8]); 11.3% in assay [5] (at 50.0 µM); 0% in assay [6] (setting [7]); 5% in assay [6] (setting [8]); 53% in assay [6] (at 50.0 µM).
Consider `CCOC(=O)c1c(Cl)nnc(-c2ccccc2)c1-c1ccccc1`, for which the growth inhibition in assay [1] (setting [7]) is 0%; in assay [1] (setting [8]) it was 98% (active); in assay [1] (at 50.0 µM), 98.2% (active); in assay [2] (setting [7]), 1%; in assay [2] (setting [8]) it was 99% (active); in assay [2] (at 50.0 µM), 96.2% (active). For the same compound, the growth inhibition in assay [3] (setting [7]) is -2%; in assay [3] (setting [8]), 98% (active); in assay [3] (at 50.0 µM), 96.3% (active); in assay [4] (setting [7]), 1%; in assay [4] (setting [8]), 97% (active); in assay [4] (at 50.0 µM) it was 92.3% (active). Moreover, the growth inhibition in assay [5] (setting [7]) was 13%; in assay [5] (setting [8]), 98% (active); in assay [5] (at 50.0 µM), 97.5% (active); in assay [6] (setting [7]), -1%; in assay [6] (setting [8]), 98% (active); in assay [6] (at 50.0 µM), 98% (active).
With `CCN1CCC(O)(/C=C/c2ccccc2)C(C(=O)/C=C/c2ccccc2)C1` (configuration not stated), the growth inhibition in assay [1] (setting [7]) was 11%; in assay [1] (setting [8]), 89% (active); in assay [1] (at 50.0 µM) it was 97.7% (active); in assay [2] (setting [7]), 6%; in assay [2] (setting [8]), 80% (active); in assay [2] (at 50.0 µM), 98.2% (active). Besides, the growth inhibition was 13% in assay [3] (setting [7]); 82% (active) in assay [3] (setting [8]); 97.8% (active) in assay [3] (at 50.0 µM); 13% in assay [4] (setting [7]); 74% (active) in assay [4] (setting [8]); 85.1% (active) in assay [4] (at 50.0 µM). Besides, the growth inhibition is 8% in assay [5] (setting [7]); 94% (active) in assay [5] (setting [8]); 98.9% (active) in assay [5] (at 50.0 µM); 19% in assay [6] (setting [7]); 93% (active) in assay [6] (setting [8]); 96% (active) in assay [6] (at 50.0 µM).
As for `Cc1c2cnccc2c(C)c2c1sc1ccccc12`, the growth inhibition in assay [1] (setting [7]) was 92% (active); in assay [1] (setting [8]) it was 88% (active); in assay [1] (at 50.0 µM), 96.5% (active); in assay [2] (setting [7]), 80% (active); in assay [2] (setting [8]), 96% (active); in assay [2] (at 50.0 µM), 73.5% (active). Also, the growth inhibition in assay [3] (setting [7]) was 87% (active); in assay [3] (setting [8]) it was 96% (active); in assay [3] (at 50.0 µM), 90.2% (active); in assay [4] (setting [7]) it was 65%; in assay [4] (setting [8]), 91% (active); in assay [4] (at 50.0 µM) it was 75.5% (active). Moreover, the growth inhibition was 56% in assay [5] (setting [7]); 93% (active) in assay [5] (setting [8]); 81.3% (active) in assay [5] (at 50.0 µM); 96% (active) in assay [6] (setting [7]); 92% (active) in assay [6] (setting [8]); 97.7% (active) in assay [6] (at 50.0 µM).
As for `COC(=O)C1C(C(=O)OC)C2(OC(c3ccc(Cl)cc3)=CC2=O)C12OC(c1ccc(Cl)cc1)=CC2=O` (configuration not stated), the growth inhibition in assay [1] (setting [7]) was 2%; in assay [1] (setting [8]) it was 74% (active); in assay [1] (at 50.0 µM), 89.8% (active); in assay [2] (setting [7]), 12%; in assay [2] (setting [8]) it was 99% (active); in assay [2] (at 50.0 µM), 92% (active). The growth inhibition in assay [3] (setting [7]) is 12%; in assay [3] (setting [8]) it was 96% (active); in assay [3] (at 50.0 µM), 90% (active); in assay [4] (setting [7]), 4%; in assay [4] (setting [8]), 63%; in assay [4] (at 50.0 µM), 89.8% (active). Also, the growth inhibition in assay [5] (setting [7]) is -1%; in assay [5] (setting [8]), 90% (active); in assay [5] (at 50.0 µM), 92% (active); in assay [6] (setting [7]), 13%; in assay [6] (setting [8]) it was 98% (active); in assay [6] (at 50.0 µM), 87.2% (active).
Regarding `CC(C)NC(=O)OCc1c2c(n(C)c1COC(=O)NC(C)C)-c1ccccc1CC2`, the growth inhibition in assay [1] (setting [7]) was 77% (active); in assay [1] (setting [8]) it was 97% (active); in assay [1] (at 50.0 µM) it was 98.2% (active); in assay [2] (setting [7]) it was 14%; in assay [2] (setting [8]), 98% (active); in assay [2] (at 50.0 µM) it was 98.6% (active). The growth inhibition in assay [3] (setting [7]) is 13%; in assay [3] (setting [8]) it was 97% (active); in assay [3] (at 50.0 µM), 98.4% (active); in assay [4] (setting [7]), -5%; in assay [4] (setting [8]), 97% (active); in assay [4] (at 50.0 µM) it was 97.8% (active). For the same compound, the growth inhibition in assay [5] (setting [7]) was 4%; in assay [5] (setting [8]) it was 98% (active); in assay [5] (at 50.0 µM), 97.6% (active); in assay [6] (setting [7]), 26%; in assay [6] (setting [8]), 96% (active); in assay [6] (at 50.0 µM) it was 98.2% (active).
Consider `O=[N+]([O-])c1ccccc1C1CN=NN1c1ccccc1` (configuration not stated), for which the growth inhibition in assay [1] (setting [7]) was -9%; in assay [1] (setting [8]), 47%; in assay [1] (at 50.0 µM), -0.9%; in assay [2] (setting [7]), -2%; in assay [2] (setting [8]), 25%; in assay [2] (at 50.0 µM), 17.9%. Besides, the growth inhibition was -1% in assay [3] (setting [7]); 33% in assay [3] (setting [8]); 38.2% in assay [3] (at 50.0 µM); -14% in assay [4] (setting [7]); 32% in assay [4] (setting [8]); -11.3% in assay [4] (at 50.0 µM). The growth inhibition in assay [5] (setting [7]) was -3%; in assay [5] (setting [8]), 61%; in assay [5] (at 50.0 µM), 85.5% (active); in assay [6] (setting [7]), 0%; in assay [6] (setting [8]), 37%; in assay [6] (at 50.0 µM), 24.9%.
In the case of `CCCCCCCCCCCCOC(=O)C[n+]1cccc(C(=O)Nc2ccccc2)c1`, the growth inhibition is 96% (active) in assay [1] (setting [7]); 98% (active) in assay [1] (setting [8]); 99.2% (active) in assay [1] (at 50.0 µM); 97% (active) in assay [2] (setting [7]); 99% (active) in assay [2] (setting [8]); 99.4% (active) in assay [2] (at 50.0 µM). The growth inhibition in assay [3] (setting [7]) is 95% (active); in assay [3] (setting [8]) it was 99% (active); in assay [3] (at 50.0 µM), 99.5% (active); in assay [4] (setting [7]), 96% (active); in assay [4] (setting [8]) it was 99% (active); in assay [4] (at 50.0 µM), 98.9% (active). Besides, the growth inhibition is 96% (active) in assay [5] (setting [7]); 98% (active) in assay [5] (setting [8]); 98.8% (active) in assay [5] (at 50.0 µM); 99% (active) in assay [6] (setting [7]); 99% (active) in assay [6] (setting [8]); 99.2% (active) in assay [6] (at 50.0 µM).
